Reference: publication PMC7826789 (International Journal of Molecular Sciences, 2021)

Assays:
Conditions in all cases: Compound Concentration (nM):1000
[1] = test system: T1, MRCKA
T1 construct: gene CDC42BPA

[2] = test system: T2, MRCKB
T2 construct: gene CDC42BPB

[3] = test system: MST1R
[4] = test system: T3, MST1
T3 construct: gene STK4

[5] = test system: T4, MST2
T4 construct: gene STK3

[6] = test system: T5, MST3
T5 construct: gene STK24

[7] = test system: MST4
[8] = test system: MTOR
[9] = test system: MUSK
[10] = test system: MYLK2
[11] = test system: MYLK4
[12] = test system: MYLK
[13] = test system: MYO3A
[14] = test system: MYO3B
[15] = test system: T6, NDR1
T6 construct: gene STK38

[16] = test system: T7, NDR2
T7 construct: gene STK38L

[17] = test system: NEK10
[18] = test system: NEK11
[19] = test system: NEK1
[20] = test system: NEK2
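Further: KINOMEscan scanMAX binding as percent activity remaining versus control; lower means stronger binding.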

SMILES | Percent Control [1] | Percent Control [2] | Percent Control [3] | Percent Control [4] | Percent Control [5] | Percent Control [6] | Percent Control [7] | Percent Control [8] | Percent Control [9] | Percent Control [10] | Percent Control [11] | Percent Control [12] | Percent Control [13] | Percent Control [14] | Percent Control [15] | Percent Control [16] | Percent Control [17] | Percent Control [18] | Percent Control [19] | Percent Control [20]
CCS(=O)(=O)c1ccc(OC)c(Nc2ncc(-c3cccc(F)c3)o2)c1 [GW621970X] | 100% | 100% | 100% | 100% | 100% | 100% | 93% | 100% | 100% | 98% | 100% | 100% | 100% | 100% | 100% | 100% | 100% | 93% | 84% | 100%
COc1cc(/C=N/Nc2ncnc3[nH]ncc23)ccc1O [GW578748X] | 100% | 100% | 100% | 100% | 86% | 93% | 20% | 96% | 100% | 81% | 38% | 68% | 100% | 100% | 73% | 100% | 100% | 28% | 70% | 100%
O=C1Nc2ccc(C(=O)c3ccco3)cc2C1=Cc1cc(Cl)c(O)c(Cl)c1 [GW406108X] | 100% | 100% | 100% | 93% | 0% | 86% | 79% | 100% | 100% | 100% | 69% | 51% | 34% | 100% | 95% | 88% | 3.3% | 100% | 78% | 83%
C/C(Nc1ccc(S(N)(=O)=O)cc1)=C1/C(=O)Nc2ccccc21 [GW335962X] | 100% | 92% | 100% | 82% | 100% | 27% | 8.4% | 96% | 100% | 100% | 100% | 70% | 66% | 100% | 65% | 87% | 100% | 100% | 75% | 100%
COc1ccccc1-c1cc(/C=C2\C(=O)Nc3ncc(Br)cc32)cc(Br)c1O [GW442130X] | 100% | 100% | 100% | 100% | 95% | 100% | 100% | 77% | 100% | 97% | 100% | 100% | 75% | 100% | 97% | 74% | 100% | 100% | 95% | 100%
COc1ccc2[nH]c3c4[nH]c5ccc(OC)cc5c4c4c(c3c2c1)C(=O)NC4=O [GW296115X] | 76% | 89% | 93% | 100% | 82% | 76% | 85% | 100% | 83% | 82% | 49% | 6.9% | 81% | 100% | 57% | 72% | 93% | 100% | 100% | 78%
CN(C)c1cc2c(Nc3ccc4c(cnn4Cc4ccccc4)c3)ncnc2cn1 [GW282974X] | 100% | 84% | 100% | 100% | 83% | 90% | 83% | 100% | 95% | 98% | 86% | 100% | 92% | 99% | 100% | 84% | 89% | 100% | 79% | 66%
CCn1c(-c2nonc2N)nc2c(C#CC(C)(C)O)nc(OCCNC)cc21.Cl [GSK949675] | 100% | 100% | 100% | 100% | 100% | 100% | 100% | 85% | 100% | 98% | 100% | 88% | 100% | 98% | 87% | 81% | 100% | 100% | 100% | 100%
CC(C)COC(=O)c1ccc2c(c1)/C(=C/Nc1ccc(S(N)(=O)=O)cc1)C(=O)N2 [GW416981X] | 100% | 100% | 100% | 100% | 1.1% | 98% | 31% | 100% | 100% | 100% | 100% | 100% | 100% | 100% | 66% | 100% | 100% | 100% | 94% | 100%
NS(=O)(=O)c1ccc(N/N=C2\C(=O)Nc3ccc(Cl)cc32)cc1 [GW280670X] | 100% | 100% | 100% | 100% | 100% | 100% | 63% | 100% | 100% | 100% | 100% | 80% | 100% | 100% | 91% | 100% | 100% | 100% | 100% | 100%
